ChEMBL document CHEMBL3988442, “University of Dundee, Small-Polar-MMV Screening Library” (2021)
The whole screen tested about 48,000 compounds, of which about 13,000 (27%) showed an effect of 50% or more. The list shows a part of the results.

Test system: Wolbachia pipientis
Assay: Anti-Wolbachia Cell-Based Screen
Assay type: functional
Design: scale not given: in the data most compounds retested in dose-response had high values
Settings: 5 µM

SMILES	Percent Effect [%]
Cc1nc(C)n(CC2CCCCN2CCCN2CCCC2=O)n1 (stereo not given)	-1.453
CS(=O)(=O)NCc1noc2c1CN(C(=O)C1CCC1)CC2	102.9
c1coc(CNCC2Cn3nncc3CO2)c1 (stereo not given)	91.63
COc1ccccc1-n1cc(C(=O)NCCn2nc(C)nc2C)cn1	116.2
CCN(C(C)=O)C1CCN(c2nccc(C3CCCC3)n2)C1 (stereo not given)	3.77
CC(C)(CNC(=O)NCCOc1cccc(F)c1)C(N)=O	-10.47
COc1ncnc(N(C)C)c1NC(=O)Cc1cc(F)ccc1F	-32.31
CN(C)C(=O)COC[C@H]1CC[C@@H]2[C@@H](CCN2Cc2ccco2)O1.O=C(O)C(F)(F)F	91.23
Cc1cnc(NCC(C)(C)N2CCCCC2)nc1	1.17
O=S(=O)(c1ccccc1)N1CCCN(CCCn2ccnc2)CC1	1.416
FC(F)(F)Cn1ccnc1CNCCn1cccn1	-10.84
CC(C)C(=O)NCC(=O)N(C)C1CCCN(CCc2ccccc2)C1 (stereo not given)	-4.152
CC(=O)Nc1nc2c(s1)C(C)(C)Nc1ccccc1S2	66.2
CCOc1ccc(NC(=O)CN2CCN(c3nccn3C)CC2)cc1	10.39
COC(=O)C(NC(=O)c1ccc(C)cc1C)c1cccnc1 (stereo not given)	2.23
Cc1cc(C[C@@H]2COC[C@H]2NCc2ccc(Br)s2)on1.O=C(O)CC(O)(CC(=O)O)C(=O)O	-4.105
CC(C)(C(=O)NCc1ccccc1F)n1cc(Br)cn1	10.35
O=C(O)C(F)(F)F.O=C(c1cccnc1)N1CCCC2(COCCN(c3ccccc3)C2)C1 (stereo not given)	104.3
CCc1nc(CNC2CCCCNC2=O)cs1 (stereo not given)	-6.937
Cc1cc(C)c2nc(C)cc(C(=O)NCc3csc(N(C)C)n3)c2c1	-46.67
CCOCC(O)CN1CCN(C(=O)CC(C)C)CC1 (stereo not given)	-1.349
Cn1c(CN2CCN(CC3CCCO3)CC2)nc2ccccc21 (stereo not given)	-23.45
CC(Nc1ccn(Cc2ccccn2)n1)C(=O)NC(C)(C)C (stereo not given)	22.79
COc1ccc(CN2CC[C@H](NC(C)=O)[C@@H](O)CC2)c(OC)c1	-2.423
NC(=O)N1CCCC(C(=O)N2CCc3c(nc(CC4CC4)[nH]c3=O)C2)C1 (stereo not given)	10.65
CCC1CN(C(=O)c2[nH]nc(C)c2Br)CCO1 (stereo not given)	-57.1
CNC(=O)[C@H]1C[C@@H]2CN(C(=O)c3ccsc3)C[C@@H]2N1S(C)(=O)=O	104.8
COc1ccc(F)c(CN2CCCC3(CCN(C4CCOCC4)C3)C2)c1 (stereo not given)	-3.304
Cc1cc(C)n(Cc2cc(C(=O)N3CCCCC3c3nccs3)n[nH]2)n1 (stereo not given)	94.44
Fc1cnc(N2CCC3(COCc4cnc(NCC5CC5)nc43)C2)nc1 (stereo not given)	3.153
